Screening data deposited in PubChem by National Center for Advancing Translational Sciences (NCATS).
Most compounds without a hit are left out; they make up all but 8% or so of the library.
RORgamma inh – blocks mouse ROR gamma transcriptional activity. 310,000 tested, 5.4% active. Potency, µM (titrated, usually from 53.6 µM), inactives show top-dose activity change, negative = inhibition, most hits filed as inhibitors. Drosophila S2 Gal4-RORgamma UAS-luciferase reporter, 20 h. AID 2551; further: potency means the concentration at half of the fitted maximal effect; nearly all actives have a fitted effect of over 60% in size
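In this cell-based reporter format, copper sulfate (700 uM final) drives Gal4–ROR gamma fusion expression from a metallothionein promoter in Drosophila Schneider cells; compounds preincubated 1 hr, reporter read after 20 hr at ambient temperature.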
Coupling enz – counter-screen for Giardia aldolase inhibitors: coupling enzyme system. coupling enzyme system counterscreen, AmpLite Red fluorescence. activity change, negative = inhibition, % at 58.2 µM, hits read low. 290,000 tested, 0.67% active; in the data active means activity change below about -30%
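Activity here indicates interference with the coupling reaction, not aldolase inhibition. Compounds at 57.5 uM final met coupling enzymes for 10 min at RT; substrate and AmpLite Red detection followed, with a 525/598 nm fluorescence read after 20 min.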
TSHR antagonist – antagonists of human thyroid stimulating hormone receptor; AID 504810; TSHR-expressing cells, TSH-stimulated cAMP HTRF, 2 h; active compounds read low; activity change, negative = inhibition, % at 11.5 µM; 330,000 tested, 0.2% active;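 active means activity change below a set negative limit, meaning inhibition stronger than a set level, cut at about -70% in these data; inconclusive means activity change between two set negative limits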
Target sequence (P16473 whole entry, looked up): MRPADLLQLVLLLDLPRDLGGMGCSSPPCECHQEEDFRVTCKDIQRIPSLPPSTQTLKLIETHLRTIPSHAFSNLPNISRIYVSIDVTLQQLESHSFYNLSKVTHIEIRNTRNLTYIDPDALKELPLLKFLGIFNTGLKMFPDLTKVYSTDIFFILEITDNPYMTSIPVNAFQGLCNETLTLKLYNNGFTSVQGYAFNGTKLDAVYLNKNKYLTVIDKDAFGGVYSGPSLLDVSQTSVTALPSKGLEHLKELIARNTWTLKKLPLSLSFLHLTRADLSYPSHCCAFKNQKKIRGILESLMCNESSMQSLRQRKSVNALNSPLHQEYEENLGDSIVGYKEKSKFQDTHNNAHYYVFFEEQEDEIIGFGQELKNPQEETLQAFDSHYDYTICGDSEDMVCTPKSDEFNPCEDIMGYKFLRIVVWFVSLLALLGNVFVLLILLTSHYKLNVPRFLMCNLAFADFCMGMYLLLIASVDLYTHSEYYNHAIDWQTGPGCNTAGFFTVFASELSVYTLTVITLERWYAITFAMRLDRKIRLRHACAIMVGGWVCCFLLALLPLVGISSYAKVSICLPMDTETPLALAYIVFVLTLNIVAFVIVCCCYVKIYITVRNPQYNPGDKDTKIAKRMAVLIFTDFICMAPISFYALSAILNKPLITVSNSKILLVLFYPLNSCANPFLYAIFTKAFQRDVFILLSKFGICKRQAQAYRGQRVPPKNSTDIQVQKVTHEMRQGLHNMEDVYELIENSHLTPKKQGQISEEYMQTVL
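TSHR-expressing cells, 200/well, pre-treated with compound, then stimulated with EC80 TSH (4nM final) for 2 hours at 37 deg C. cAMP measured by competitive HTRF: anti-cAMP cryptate antibody in lysis buffer plus cAMP-d2, read after 30 minutes at room temperature.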
ELG1 repair inh – blocks ELG1-dependent DNA repair in HEK293T cells; HEK293T ELG1-luciferase reporter, luminescence, 16 h; DNA damage induced by 5-fluorouridine; Potency, µM (highest dose often 46.1 µM), for the others: top-dose activity change, negative = inhibition, hits mostly inhibitors; 330,000 tested, 2.3% active; further: potency means the concentration at half of the fitted maximal effect; nearly all actives have a fitted effect of over 55% in size
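In this reporter screen, reduction of luminescence relative to DMSO vehicle indicated activity. Compounds and 5-fluorouridine were added together to 2,000 cells per well, incubated for 16 hr at 37 °C, then developed with ONE-Glo.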
VP16 counter – Gal4-VP16 reporter inhibition counter-screen; Drosophila S2 Gal4-VP16 UAS-luciferase, luminescence, 20 h; 310,000 tested, 3.5% active; Potency, µM (highest dose often 53.6 µM), without a hit: top-dose activity, negative = inhibition, usual class: inhibitors;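 further: Gal4-VP16 expression switched on by copper sulfate through the metallothionein promoter; potency means the concentration at half of the fitted maximal effect; nearly all actives have a fitted effect of over 50% in size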
ELG1 FLuc counter – luciferase inhibition in cell-free luciferin readout for ELG1 hits; shares compounds with ELG1 repair inh; cell-free firefly luciferase luminescence counter-screen, ViewLux; Potency, µM (highest dose often 46.1 µM), inactives show top-dose activity change, negative = inhibition, usual class: inhibitors; 350 tested, 3% active; AID 624247; further: potency means the concentration at half of the fitted maximal effect
ELG1 Luc conf – inhibits ELG1-dependent DNA repair in HEK293T cells, confirmed; 670 tested, 68% active; Potency, µM (top dose mostly 46.1 µM), without a hit: at the highest dose activity change, negative = inhibition, hits mostly inhibitors; HEK293T ELG1-luciferase levels, luminescence; cells co-treated with 5-fluorouridine; shares compounds with ELG1 repair inh; AID 624248; further: potency means the concentration at half of the fitted maximal effect; nearly all actives have a fitted effect of over 55% in size
ELG1-Luc MMS – MMS-stimulated human ELG1 repair inhibition, confirmed | shares compounds with ELG1 repair inh | HEK293T luciferase-tagged ELG1 level, MMS stimulated | Potency, µM (doses to about 46.1 µM), without a hit: top-dose activity change, negative = inhibition, usual class: inhibitors | 670 tested, 53% active | AID 624249; further: potency means the concentration at half of the fitted maximal effect; nearly all actives have a fitted effect of over 60% in size
ELG1 5FU viab – confirmation of ELG1 repair inhibitors: viability with 5FU; shares compounds with ELG1 repair inh; cell viability with 5-FU, ELG1-dependent repair; Potency, µM (series often up to 46.1 µM), for the others: at the highest dose activity change, negative = viability loss, actives largely listed as cytotoxic; 670 tested, under 10 active; AID 624250;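 further: ELG1-luc HEK293T cells cotreated with 5-fluorouridine at 10 µM final; potency means the concentration at half of the fitted maximal effect; viability measured 16 h after compound addition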
ELG1 MMS cell – confirmation of ELG1 repair inhibitors: viability with MMS. shares compounds with ELG1 repair inh. Cell viability with MMS, ELG1-dependent DNA repair. Potency, µM (doses to about 46.1 µM), for the others: at the top dose activity change, negative = viability loss, usual class: cytotoxic. 670 tested, 33% active;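 further: ELG1-luc HEK293T cells co-treated with 10 µM MMS; potency means the concentration at half of the fitted maximal effect; viability read 16 h after compound addition; nearly all actives have a fitted effect of over 60% in size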
Cell viab unstim – affects unstimulated cell viability, ELG1 hit counter-screen; shares compounds with ELG1 repair inh; cell viability counter-screen, unstimulated, luminescence; 900 tested, 8% active; Potency, µM (titrated, usually from 45.9 µM), without a hit: at the highest dose activity change, negative = loss of viability, hits mostly cytotoxic;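 further: potency means the concentration at half of the fitted maximal effect; compound exposure lasted 16 hours before reading; nearly all actives have a fitted effect of over 55% in size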
FLuc biochem – inhibits purified firefly luciferase, counter-screen for ELG1 hits; 350 tested, 10% active; Potency, µM (titrated, usually from 57.5 µM), without a hit: at the highest dose activity, negative = inhibition, hits mostly inhibitors; purified firefly luciferase, luminescence counter-screen; shares compounds with ELG1 repair inh; further: potency means the concentration at half of the fitted maximal effect
* hit, by the source's call; ? = inconclusive; · = no result given; [ ] = remark or other dose. Unless noted, the call rests on the fitted dose curve; in most records, active means well fitted curve in the direction sought with a large enough effect; inconclusive means small, poorly fitted or top-dose-only effect, or another doubt; inactive means no such curve, though single readings can be large; an effect the other way counts as inactive or inconclusive. On the % scale 0 is the no-effect control and ±100 the full control effect.

SMILES	RORgamma inh	Coupling enz	TSHR antagonist	ELG1 repair inh	VP16 counter	ELG1 Luc conf	ELG1-Luc MMS	ELG1 5FU viab	ELG1 MMS cell	Cell viab unstim	others
CN(C)S(=O)(=O)c1cccc(C(=O)Nc2cc3c(cc2C(=O)O)OCCCO3)c1	-13%	1	-1	-2%	4%	·	·	·	·	·
COc1ccc(COC(=O)c2sc3nc4n(c(=O)c3c2C)CCC4)cc1	·	·	-10	-21%	·	·	·	·	·	·
Cc1cc(C)n2nc(SCC(=O)N/N=C/c3ccccn3)nc2n1	27%	1	2	27%	-10%	·	·	·	·	·
COc1ccc(/C=C/c2ccc3ccccc3n2)c(OC)c1	·	·	·	·	·	·	·	·	·	-25%	ELG1 FLuc counter=-9%;FLuc biochem=?
Nc1ncnc2c1c(I)cn2C1OC(CO)C(O)C1O (stereo unspecified)	5.6µM*	-1	·	·	4µM*	0.4µM*	1µM*	18%	?	-8%	ELG1 FLuc counter=?;FLuc biochem=5%
Cn1cccc1C(=O)OCC(=O)Nc1sccc1C#N	·	·	19	?	·	·	·	·	·	0%
O=C(Nc1ccc(F)cc1Cl)C1=COCCO1	·	·	-1	?	·	·	·	·	·	·
CCNc1ccccc1	7%	·	·	·	-5%	·	·	·	·	·
COc1ccc(CCN2C(=O)c3cccc4c(C(=O)N5CCCCC5)ccc(c34)C2=O)cc1OC	8%	-1	-23	3.7µM*	-23%	7.9µM*	7.9µM*	?	11µM*	14µM*
Cc1c(CC(=O)N2CCN(C(=O)C3COc4ccccc4O3)CC2)c(=O)oc2c(C)c(O)ccc12 (stereo unspecified)	-13%	14	21	0.58µM*	-21%	4µM*	?	?	-2%	?	ELG1 FLuc counter=-14%;FLuc biochem=-4%
CCc1c(C)nc2cc(-c3cc(OC)cc(OC)c3)nn2c1N1CCN(CCN2CCOCC2)CC1	?	-1	21	2.6µM*	?	4.4µM*	?	?	9%	-6%
COc1ccc(Cc2nc3ccc(C(=O)N(C)Cc4nccs4)cc3o2)cc1OC	-5%	·	-6	4.1µM*	?	?	2.2µM*	9%	7.9µM*	?
O=S(=O)(Nc1cccc(S(=O)(=O)N2CCCC2)c1)c1cccs1	·	·	14	?	·	·	·	·	·	·
C/C=C1/C2C=C(C)CC1(N)c1ccc(=O)[nH]c1C2 (stereo unspecified)	5%	3	·	·	-3%	·	·	·	·	·
O=C(CSc1nnc(Cc2ccccc2)c(=O)[nH]1)Nc1ccccc1	·	·	1	11%	·	·	·	·	·	·
